For 56 molecules, activity change, less the hit threshold results are on record in PubChem BioAssay AID1942 (Johns Hopkins Ion Channel Center, 2009).

Among all 2,400 compounds or so, about 580 (24%) were called active. A selection follows. Values without a mark were called inactive.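 The calls were made as follows: active = activity change at or above the mean plus 3 SD of buffer wells without dofetilide, per plate; inactive = the rest.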

For this assay, the target named is Potassium voltage-gated channel subfamily KQT member 2 (Rattus norvegicus) (UniProt O88943). Briefly: KCNQ2 potentiation in CHO cells – cell-based, FluxOR thallium flux, counter-screen for hERG block protector project, confirmation (AID 1942).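 Also: normalized value minus buffer-control mean plus three SD of buffer wells.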 As to conditions: FluxOR thallium flux fluorescence, at 10 µM, hits give high values.
Sequence of Potassium voltage-gated channel subfamily KQT member 2 (Rattus norvegicus) (O88943 whole entry, looked up): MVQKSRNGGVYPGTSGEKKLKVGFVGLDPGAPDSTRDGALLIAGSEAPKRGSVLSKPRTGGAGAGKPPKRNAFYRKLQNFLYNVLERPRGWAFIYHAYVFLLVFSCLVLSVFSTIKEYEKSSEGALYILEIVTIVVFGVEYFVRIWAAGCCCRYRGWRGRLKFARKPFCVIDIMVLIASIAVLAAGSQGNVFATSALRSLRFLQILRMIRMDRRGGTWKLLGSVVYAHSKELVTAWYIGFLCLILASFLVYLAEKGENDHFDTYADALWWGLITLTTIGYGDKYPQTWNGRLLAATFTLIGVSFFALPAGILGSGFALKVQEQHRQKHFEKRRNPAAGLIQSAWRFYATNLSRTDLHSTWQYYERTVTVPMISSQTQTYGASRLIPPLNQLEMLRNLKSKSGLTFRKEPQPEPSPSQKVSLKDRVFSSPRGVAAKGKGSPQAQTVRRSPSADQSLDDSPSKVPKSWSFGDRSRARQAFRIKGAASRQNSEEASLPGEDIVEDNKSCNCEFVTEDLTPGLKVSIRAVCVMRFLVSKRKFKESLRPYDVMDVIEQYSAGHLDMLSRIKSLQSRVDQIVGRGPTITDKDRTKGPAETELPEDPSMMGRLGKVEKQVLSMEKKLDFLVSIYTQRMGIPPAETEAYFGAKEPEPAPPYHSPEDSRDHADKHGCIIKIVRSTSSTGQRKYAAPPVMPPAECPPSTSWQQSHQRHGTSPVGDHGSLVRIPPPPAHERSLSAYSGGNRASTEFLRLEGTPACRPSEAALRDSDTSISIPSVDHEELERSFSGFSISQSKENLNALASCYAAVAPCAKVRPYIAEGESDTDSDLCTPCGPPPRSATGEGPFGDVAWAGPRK
As for `c1ccc(OCc2nn3c(Cn4cnc5ccccc54)nnc3s2)cc1`, the activity change, less the hit threshold is -20.8%.

Turning to `CCC(C)c1ccccc1NC(=O)c1[nH]c(C)c(C(C)=O)c1C` (stereo unspecified), the activity change, less the hit threshold is -22.3%.

In the case of `CN1N=C(C(=O)N2CCc3c([nH]c4ccccc34)C2c2c(F)cccc2Cl)CCC1=O` (stereo unspecified), the activity change, less the hit threshold was -22.4%.

Take `Nc1nc(O)c(N=Nc2ccc(S(N)(=O)=O)cc2)c(=O)[nH]1`: the activity change, less the hit threshold is -16.5%.

Consider `CCOC(=O)N1CCN(C(=O)COC(=O)c2cc(Cl)c(O)c(Cl)c2)CC1`, for which the activity change, less the hit threshold was -13.4%.

For `O=[N+]([O-])c1cccc(/C=C/c2nc(C=Nc3ccccc3)c(O)o2)c1`, the activity change, less the hit threshold was -18.2%.

For `COc1ccc(NC(=O)C(=O)NNC(=O)COc2ccc(Cl)cc2)c(OC)c1`, the activity change, less the hit threshold is 15.6% (active).

In the case of `CCOc1cccc(C(=O)Nc2ccc3[nH]ncc3c2)c1`, the activity change, less the hit threshold was -15.8%.

On to `CCOC(=O)c1sc(NC(=S)NC(=O)c2ccco2)nc1C`, for which the activity change, less the hit threshold was 4.8% (active).

For the molecule `CC(C)(C)NC(=O)CN(C(=O)CS(=O)CC(=O)Nc1ccc(F)cc1)c1cccc(F)c1` (stereo unspecified), the activity change, less the hit threshold was -11.2%.

As for `O=C1NC(=S)/C(=C\c2ccc(-c3ccccc3Cl)o2)S1`, the activity change, less the hit threshold is -18.7%.

As for `Cn1c(=O)c2sccc2n(Cc2cccc(Br)c2)c1=O`, the activity change, less the hit threshold is -20.7%.

Consider `O=C(NC(=S)Nc1cccc(Cl)c1N1CCCCC1)c1ccco1`, for which the activity change, less the hit threshold is -12.3%.

With `CC1CCCCC1NC(=S)NC(=O)c1cccs1` (stereo unspecified), the activity change, less the hit threshold is 27.8% (active).

On to `CCCC(=O)NC(=S)Nc1nc(-c2ccc(OC)cc2)cs1`, for which the activity change, less the hit threshold is -16.3%.

On to `COc1ccc(N2C(=O)CCC(C(=O)O)C2c2ccc(F)cc2)cc1` (stereo unspecified), for which the activity change, less the hit threshold is -16.9%.

In the case of `CCOC(=O)C(C)Sc1nc2c(c(-c3cccs3)c1C#N)CCC2` (stereo unspecified), the activity change, less the hit threshold was -15.1%.

Take `C=CCN(CC=C)C(=S)NC(=O)c1ccc(-c2ccccc2)cc1`: the activity change, less the hit threshold was 21% (active).

On to `COc1ccc(-c2ccc(/C=N/NC(=O)c3cccnc3)o2)c([N+](=O)[O-])c1`, for which the activity change, less the hit threshold was -11.4%.

As to `Cc1ccc(C(C#N)c2ccc3c(C(F)(F)F)cc(C(F)(F)F)nc3n2)cc1` (stereo unspecified), the activity change, less the hit threshold was -5.9%.

For `COc1ccc2c(c1)O[C@@H](c1cccc(C(F)(F)F)c1)[C@H](OC(=O)NCCc1ccc(OC)c(OC)c1)C2=O`, the activity change, less the hit threshold was -11%.

As for `O=C(NC(=S)Nc1nc2ccc(F)cc2s1)c1ccco1`, the activity change, less the hit threshold was 59.7% (active).

As for `Cc1nc(-c2nc(-c3c(C(=O)NNC(=O)c4ccc(Cl)cc4)noc3C)cs2)cs1`, the activity change, less the hit threshold is -1.2%.

On to `O=C(CCSc1ccc(Br)cc1)c1ccc(O)cc1`, for which the activity change, less the hit threshold is -15%.

`O=C(NC(=S)Nc1ccc(C(F)(F)F)cc1)c1csnn1`: the activity change, less the hit threshold was 87% (active).

As for `CCOC(=O)C1=C(C)NC(=O)NC1c1cccc(OC)c1OCc1ccccc1Cl` (stereo unspecified), the activity change, less the hit threshold is -15.6%.

As to `O=C1NCCN1Cc1ccccc1F`, the activity change, less the hit threshold was -11.9%.

`O=C(CN1C(=O)c2ccccc2S1(=O)=O)NCCSCc1ccccc1Cl`: the activity change, less the hit threshold is -15.3%.

For the molecule `O=C(NC(=S)Nc1ccccc1)c1ccc(Br)o1`, the activity change, less the hit threshold was 3.3% (active).

Regarding `O=[N+]([O-])C1=CC=C2C(=NC3(CCCCC3)N2O)C1=NC1CCCCC1`, the activity change, less the hit threshold is -27.4%.

For `COc1ccc(CCNC(=O)C(=O)Nc2ccc3c(c2)OCO3)cc1OC`, the activity change, less the hit threshold is -19%.

In the case of `COC(=O)Cc1[nH]n(-c2nc3ccccc3s2)c(=O)c1C(C)=Nc1ccc(C)cc1`, the activity change, less the hit threshold was -15.8%.

For `Cc1nc(NCc2cccnc2)c2c3c(sc2n1)CC(C)CC3` (stereo unspecified), the activity change, less the hit threshold is 26.7% (active).

Regarding `CN(CC(=O)Nc1nc2ccccc2s1)S(=O)(=O)c1ccc(Cl)cc1`, the activity change, less the hit threshold is -27%.

Consider `COc1ccccc1NC1=C(NC(C)=O)C(=O)c2ccccc2C1=O`, for which the activity change, less the hit threshold was 14.4% (active).

Turning to `COc1cc2c(cc1OC)C(C)N(C(=S)NC(=O)c1ccccc1)CC2` (stereo unspecified), the activity change, less the hit threshold was -10.9%.

In the case of `Cc1cc(C)c2nc(NC(=O)C3CCCO3)sc2c1` (stereo unspecified), the activity change, less the hit threshold is -17%.

For the molecule `CCCCC(=O)Nc1cccc(C(=O)Nc2ccccc2C(=O)O)c1`, the activity change, less the hit threshold was -4%.

On to `C/C(O)=C/c1nc2ccccc2[nH]c1=O`, for which the activity change, less the hit threshold is -16.5%.

With `Cc1ccc(NC(=S)N2CCN(c3ccccc3F)CC2)c(C)c1`, the activity change, less the hit threshold is -10.4%.

As for `Cc1cccc(OCC(=O)NC(=S)N2CCCc3ccccc32)c1`, the activity change, less the hit threshold is -23.9%.

For `Cc1nc(NCCc2ccc(S(N)(=O)=O)cc2)c2c(C)c(C)sc2n1`, the activity change, less the hit threshold is 0.6% (active).

As to `COc1ccc(-c2cc(C(=O)N3CCCC3)no2)cc1`, the activity change, less the hit threshold was -9%.

On to `O=C1CC(C(=O)N2CCOCC2)C2(CCCCC2)O1` (stereo unspecified), for which the activity change, less the hit threshold is -22.9%.

As for `CCCN(CC1CC1)C(=S)Nc1ccccc1F`, the activity change, less the hit threshold is -17.8%.

For the molecule `CCCn1c(SCN2C(=O)c3ccccc3C2=O)nc2cc(Cl)ccc2c1=O`, the activity change, less the hit threshold is 21.1% (active).

Turning to `O=C(CSc1ncnc2c1cnn2-c1ccc(Cl)cc1)NCc1ccc2c(c1)OCO2`, the activity change, less the hit threshold was -11.1%.

In the case of `O=c1c2c3c(sc2[nH]c(=S)n1Cc1ccco1)CCC3`, the activity change, less the hit threshold is 26.9% (active).

`O=C(NCC1CCS(=O)(=O)C1)Oc1ccccc1` (stereo unspecified): the activity change, less the hit threshold was -12.4%.

As for `Cc1cc2ccccn2c1C(=S)NC(=O)c1ccccc1`, the activity change, less the hit threshold was 40.3% (active).

In the case of `CSCC[C@H](NC(=O)Nc1ccc(C)cc1C)C(=O)O`, the activity change, less the hit threshold was -12%.

Turning to `CCOC(=O)/C(C)=N/NC(=O)c1ccc([N+](=O)[O-])cc1`, the activity change, less the hit threshold was 16.8% (active).

As for `CC12CN3CC(C)(CN(C1)C3c1ccc3c(c1)OCO3)C2=O` (stereo unspecified), the activity change, less the hit threshold is -15.9%.

Regarding `Cc1cc(NC(=O)CSc2ccc(-c3ccc(F)cc3)nn2)no1`, the activity change, less the hit threshold was -18.3%.

With `Cc1cc(NC(=O)CSc2ccc3nnc(-c4cccs4)n3n2)no1`, the activity change, less the hit threshold is -20.2%.

As to `O=C(N/N=C/c1ccc(Sc2ccccn2)o1)c1cc2ccccc2cc1O`, the activity change, less the hit threshold is -4.5%.
